# Assay results from the supplement of paper PMC9135407.
# Where “and” joins values, the source holds several entries; their conditions need not be identical. Equal values may be shown once. Where a name gives a salt, the structure may show the parent alone. About 620 (11%) of roughly 5,800 compounds showed activity.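 The calls were made as follows: active = score above a cut-off or among the top three wells of a plate; in these data no inactive exceeds 0.85.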 Only a selection was taken, and actives are over-represented in it overall.
# Test system: primary human hepatic stellate cells (donor 1)
# Assay: scaled lipid accumulation score (0 = DMSO-like, 1 = nortriptyline-like); higher = stronger HSC inactivation (lipid re-accumulation), active = hit call of the paper
# Details: 48 h
# [1] = library stock concentration: 10 mM
# [2] = library stock concentration: 3.33 mM
# [3] = library stock concentration: 80 uM
# [4] = library stock concentration: 400 uM
# [5] = library stock concentration: 2 mM
# [6] = library stock concentration: 1 mM
# [7] = library stock concentration: 2.6 mM
smiles,measurement,setting,value
O=C1c2c(O)cc(O)cc2O[C@H](c2ccc(O)c(O)c2)[C@H]1O,scaled lipid accumulation score,[1],≤ 0 (inactive)
OCc1ccccc1O [Salicyl alcohol],scaled lipid accumulation score,[1],≤ 0 (inactive)
same,scaled lipid accumulation score,library stock concentration: 16.1 mM,≤ 0 (inactive)
COc1ccc(S(=O)(=O)N(CCO)c2ccccc2CN(C)C/C=C/c2ccc(Cl)cc2)cc1 [KN-93 Phosphate],scaled lipid accumulation score,[2],0.441 (inactive)
COc1ccc(S(=O)(=O)N(C(C)=O)c2ccccc2/C=C/c2cc[n+]([O-])cc2)cc1,scaled lipid accumulation score,[3],≤ -0.016 (inactive)
same,scaled lipid accumulation score,[4],≤ -0.016 (inactive)
same,scaled lipid accumulation score,[5],≤ -0.016 (inactive)
same,scaled lipid accumulation score,[2],≤ 0 (inactive)
same,scaled lipid accumulation score,[1],≤ 0 (inactive) and 0.15 (inactive)
COc1ccc(S(=O)(=O)N(CCO)c2ccccc2CN(C)CC=Cc2ccc(Cl)cc2)cc1.O=P(=O)OO.[H] [KN-93 Phosphate],scaled lipid accumulation score,[1],1.07 (active)
CCCCCCCC/C=C\CCCCCCCC(=O)N[C@@H](CO)C(=O)O [N-Oleoyl-L-Serine],scaled lipid accumulation score,[6],≤ 0 (inactive)
CCCC1([C@H](O)C/C=C/[C@H]2[C@H](O)CC(=O)[C@@H]2CCCCCCC(=O)OC)CCC1 [Butaprost],scaled lipid accumulation score,[6],≤ 0 (inactive)
CC/C=C\C/C=C\C/C=C\C/C=C\C/C=C\CCCCCC(=O)O [Docosapentaenoic Acid],scaled lipid accumulation score,[6],≤ 0 (inactive)
CC/C=C\C/C=C\C/C=C\C/C=C\C/C=C\CCCCCC(=O)O [Docosapentaenoic acid],scaled lipid accumulation score,[6],≤ -0.021 (inactive)
COc1cc2nccc(Oc3ccc(NC(=O)Nc4ccc(F)cc4F)c(F)c3)c2cc1OC [listing 1 of 3 here],scaled lipid accumulation score,[1],1.05 (active)
COc1cc2nccc(Oc3ccc(NC(=O)Nc4cc(C)on4)c(Cl)c3)c2cc1OC,scaled lipid accumulation score,[3],0.016 (inactive)
same,scaled lipid accumulation score,[4],≤ 0 (inactive)
same,scaled lipid accumulation score,[5],0.009 (inactive)
same,scaled lipid accumulation score,[1],0.246 (inactive)
"COc1cc2nccc(Oc3ccc(NC(=O)Nc4cc(C)on4)c(Cl)c3)c2cc1OC [AV951 (KRN951, Tivozanib) (10 mM)]",scaled lipid accumulation score,[1],0.775 (inactive)
COc1cc2nccc(Oc3ccc(NC(=O)Nc4cc(C)on4)c(Cl)c3)c2cc1OC [VEGFR Tyrosine Kinase Inhibitor IV],scaled lipid accumulation score,[2],≤ 0 (inactive)
COc1cc2nccc(Oc3ccc(NC(=O)Nc4ccc(F)cc4F)c(F)c3)c2cc1OC [listing 2 of 3 here],scaled lipid accumulation score,[2],0.473 (inactive)
COc1cc(Oc2ccnc3cc(OC)c(OC)cc23)ccc1NC(=O)NC(C)c1nccs1 (configuration not stated),scaled lipid accumulation score,[3],≤ -0.016 (inactive)
same,scaled lipid accumulation score,[4],≤ -0.016 (inactive) and ≤ -0.005 (inactive)
same,scaled lipid accumulation score,[5],≤ -0.016 (inactive) and ≤ -0.005 (inactive)
same,scaled lipid accumulation score,[1],0.713 (inactive) and 0.552 (inactive)
"COc1cc2nccc(Oc3ccc(NC(=O)Nc4cc(C)on4)c(Cl)c3)c2cc1OC [AV951 (KRN951, Tivozanib) (2 mM)]",scaled lipid accumulation score,[5],≤ -0.005 (inactive)
COc1cc2nccc(Oc3ccc(NC(=O)NC4CC4)c(Cl)c3)c2cc1C(N)=O [Lenvatinib (E7080)],scaled lipid accumulation score,[2],0.055 (inactive)
same,scaled lipid accumulation score,[1],≤ 0 (inactive)
COc1cc2nccc(Oc3ccc(NC(=O)Nc4cc(C)on4)c(Cl)c3)c2cc1OC [Tivozanib (AV-951)],scaled lipid accumulation score,[2],0.068 (inactive)
same,scaled lipid accumulation score,[1],0.098 (inactive)
COc1cc2nccc(Oc3ccc(NC(=O)Nc4ccc(F)cc4F)c(F)c3)c2cc1OC [listing 3 of 3 here],scaled lipid accumulation score,[1],1.22 (active)
"COc1cc2nccc(Oc3ccc(NC(=O)Nc4cc(C)on4)c(Cl)c3)c2cc1OC [AV951 (KRN951, Tivozanib) (0.4 mM)]",scaled lipid accumulation score,[4],≤ -0.005 (inactive)
COc1cc2nccc(Oc3ccc(NC(=O)NC4CC4)c(Cl)c3)c2cc1C(N)=O,scaled lipid accumulation score,[4],0.067 (inactive)
same,scaled lipid accumulation score,[5],≤ -0.005 (inactive)
same,scaled lipid accumulation score,[1],≤ -0.005 (inactive)
CC(=O)N(O)[C@@H]1c2cc(C#N)ccc2OC(C)(C)[C@H]1O,scaled lipid accumulation score,[1],≤ 0 (inactive)
O=C(O)CCC/C=C\C[C@@H]1[C@@H](/C=C/C(F)(F)COc2ccccc2)[C@H](O)C[C@@H]1O [Tafluprost (free acid)],scaled lipid accumulation score,[6],0.007 (inactive)
CCCCC[C@H](O)/C=C/[C@@H]1[C@@H](C/C=C\CCCCN(C)C)[C@@H](O)C[C@H]1O [Prostaglandin F2.alpha. dimethyl amine],scaled lipid accumulation score,[6],≤ 0 (inactive)
CCCCCCCCCCCCCCCCCCOCC(COP(=O)([O-])OCC[N+](C)(C)C)OC (configuration not stated),scaled lipid accumulation score,[1],≤ -0.024 (inactive)
O=C(O)CCC/C=C\C[C@@H]1[C@@H](/C=C/C(=O)CCc2ccccc2)[C@H](O)C[C@@H]1O [15-keto-17-phenyl trinor Prostaglandin F2.alpha.],scaled lipid accumulation score,[6],≤ 0 (inactive)
CCCCC[C@H](O)/C=C/[C@@H]1[C@@H](C/C=C\CCCC(=O)OCC(O)CO)[C@@H](O)C[C@H]1O (stereo partly drawn) [Prostaglandin F2.alpha.-1-glyceryl ester],scaled lipid accumulation score,[6],≤ 0 (inactive)
CCCCCCCC(=O)CC[C@@H]1[C@@H](C/C=C\CCCC(=O)OC(C)C)[C@@H](O)C[C@H]1O [Unoprostone isopropyl ester],scaled lipid accumulation score,[6],≤ 0 (inactive)
O=C(O)c1ccc(-c2c[nH]c3ncc(-c4ccccc4)cc23)cc1C1CCCC1,scaled lipid accumulation score,[2],≤ -0.009 (inactive)
same,scaled lipid accumulation score,[1],0.079 (inactive) and ≤ -0.001 (inactive)
CN1CCN(Cc2ccc(-c3cnc4[nH]cc(-c5ccc6[nH]ccc6c5)c4c3)cc2)CC1 [listing 1 of 2 here],scaled lipid accumulation score,[3],≤ -0.001 (inactive)
same,scaled lipid accumulation score,[4],0.001 (inactive)
same,scaled lipid accumulation score,[1],0.422 (inactive)
CN1CCN(Cc2ccc(-c3cnc4[nH]cc(-c5ccc6[nH]ccc6c5)c4c3)cc2)CC1 [listing 2 of 2 here],scaled lipid accumulation score,[5],1.3 (active)
NC[C@H]1O[C@@H](n2cnc3c(N)ncnc32)[C@H](O)[C@@H]1O [5'-Amino-5'-deoxyadenosine p-toluenesulfonate salt],scaled lipid accumulation score,[1],≤ 0 (inactive)
CCN(CC)CCOc1ccc2c(c1)C(=O)c1cc(OCCN(CC)CC)ccc1-2 [Tilorone] [listing 1 of 2 here],scaled lipid accumulation score,[1],0.879 (active)
CCCOc1cc(N)ccc1C(=O)OCCN(CC)CC [Propoxycaine hydrochloride],scaled lipid accumulation score,,≤ 0 (inactive)
CCN(CC)CCOc1ccc2c(c1)C(=O)c1cc(OCCN(CC)CC)ccc1-2 [Tilorone] [listing 2 of 2 here],scaled lipid accumulation score,library stock concentration: 4.9 mM,0.006 (inactive)
FC(F)(F)COCC(F)(F)F [Flurothyl],scaled lipid accumulation score,library stock concentration: 11 mM,≤ -0.001 (inactive)
OCCC#Cc1nc(-c2ccc(F)cc2)c(-c2ccncc2)n1CCCc1ccccc1,scaled lipid accumulation score,[4],≤ -0.005 (inactive)
same,scaled lipid accumulation score,[5],≤ -0.005 (inactive)
same,scaled lipid accumulation score,[1],0.668 (inactive)
Nc1ncnc2c1ncn2C1CCCO1 (configuration not stated),scaled lipid accumulation score,[1],≤ 0 (inactive) and ≤ -0.006 (inactive)
same,scaled lipid accumulation score,library stock concentration: 24.4 mM,≤ -0.005 (inactive)
CC(=O)c1ccc2c(c1)N(CCCN1CCC(CCO)CC1)c1ccccc1S2 [Piperacetazine],scaled lipid accumulation score,,0.427 (inactive)
COc1ccccc1N1CCN(CCCCN2C(=O)c3ccccc3C2=O)CC1 [NAN-190 hydrobromide],scaled lipid accumulation score,[1],0.324 (inactive) and 0.002 (inactive)
Cl.O=C(CCCCCN1CCN(c2ccccc2-c2ccccc2)CC1)NC1CCCc2ccccc21 (configuration not stated) [LP 12 hydrochloride hydrate],scaled lipid accumulation score,[1],0.898 (active)
CSc1ccccc1N1CCN(CCCCCC(=O)NC2CCCc3ccccc32)CC1.Cl (configuration not stated),scaled lipid accumulation score,[1],1.06 (active)
CC(=O)c1ccc2c(c1)N(CCCN1CCN(CCO)CC1)c1ccccc1S2,scaled lipid accumulation score,[1],0.638 (inactive)
O=C(O)C=C1CCCc2ccccc2C1O (configuration not stated),scaled lipid accumulation score,[1],0.122 (inactive) and 0.034 (inactive)
CC(=O)Nc1cccc2c1c(Sc1ccc(Cl)cc1)c(C)n2CC(=O)O,scaled lipid accumulation score,[2],≤ -0.009 (inactive)
same,scaled lipid accumulation score,[1],0.195 (inactive)
CC[n+]1c(/C=C/N(C)c2ccccc2)n(-c2ccccc2)c2ccc(-c3nc4ccccc4s3)cc21 [Akt Inhibitor IV],scaled lipid accumulation score,[2],≤ 0 (inactive)
CCCCCCCCCCCCCCCCCCCC(=O)NCCO [Arachidoyl Ethanolamide],scaled lipid accumulation score,[6],≤ 0 (inactive)
COc1cc(/C=C/C(=O)N2CCCCCCC2)cc(OC)c1OC,scaled lipid accumulation score,[1],≤ 0 (inactive)
C[C@H]1O[C@@H](O[C@H]2[C@@H](O)C[C@H](O[C@H]3[C@@H](O)C[C@H](O[C@H]4CC[C@@]5(C)[C@H](CC[C@@H]6[C@@H]5C[C@@H](O)[C@]5(C)[C@@H](C7=CC(=O)OC7)CC[C@]65O)C4)O[C@@H]3C)O[C@@H]2C)C[C@H](O)[C@@H]1O [Digoxin],scaled lipid accumulation score,,1.03 (active)
same,scaled lipid accumulation score,[2],1.11 (active)
same,scaled lipid accumulation score,[1],0.888 (active) and 0.816 (inactive)
C[C@H]1O[C@@H](O[C@H]2[C@@H](O)C[C@H](O[C@H]3[C@@H](O)C[C@H](O[C@H]4CC[C@]5(C)C6C[C@@H](O)[C@]7(C)[C@@H](C8=CC(=O)OC8)CC[C@]7(O)C6CC[C@@H]5C4)O[C@@H]3C)O[C@@H]2C)C[C@H](O)[C@@H]1O (some centres not stated) [Digoxin],scaled lipid accumulation score,[7],0.937 (active)
C[C@H]1O[C@@H](O[C@H]2[C@@H](O)C[C@H](O[C@H]3[C@@H](O)C[C@H](O[C@H]4CC[C@@]5(C)[C@H](CC[C@@H]6[C@@H]5CC[C@]5(C)[C@@H](C7=CC(=O)OC7)CC[C@]65O)C4)O[C@@H]3C)O[C@@H]2C)C[C@H](O)[C@@H]1O [Digitoxin],scaled lipid accumulation score,[1],0.545 (inactive)
C[C@H]1O[C@@H](O[C@H]2[C@@H](O)C[C@H](O[C@H]3[C@@H](O)C[C@H](O[C@H]4CC[C@@]5(C)[C@H](CC[C@@H]6[C@@H]5C[C@@H](O)[C@]5(C)[C@@H](C7=CC(=O)OC7)CC[C@]65O)C4)O[C@@H]3C)O[C@@H]2C)C[C@H](O)[C@@H]1O,scaled lipid accumulation score,[1],0.599 (inactive)
C[C@H]1O[C@@H](O[C@H]2[C@@H](O)C[C@H](O[C@H]3[C@@H](O)C[C@H](O[C@H]4CC[C@]5(C)C6CC[C@]7(C)[C@@H](C8=CC(=O)OC8)CC[C@]7(O)C6CC[C@@H]5C4)O[C@@H]3C)O[C@@H]2C)C[C@H](O)[C@@H]1O (some centres not stated) [Digitoxin],scaled lipid accumulation score,[7],1.2 (active)
